This is an account of results in article PMC7862700, “An all-to-all approach to the identification of sequence-specific readers for epigenetic DNA modifications on cytosine”.

What all share (test): DAPPL (digital affinity profiling via proximity ligation, sequencing); 10 mM Tris-HCl pH 7.5, 50 mM NaCl, 1 mM DTT, 4% glycerol, room temperature, 30 min; GST-TFs on glutathione beads, 16-mer random dsDNA library, 0.1% formaldehyde crosslink after washing; high values mean tight binding
One assay has as its target T1, FEV (Homo sapiens, UniProt Q99581 1-238).
T1 sequence: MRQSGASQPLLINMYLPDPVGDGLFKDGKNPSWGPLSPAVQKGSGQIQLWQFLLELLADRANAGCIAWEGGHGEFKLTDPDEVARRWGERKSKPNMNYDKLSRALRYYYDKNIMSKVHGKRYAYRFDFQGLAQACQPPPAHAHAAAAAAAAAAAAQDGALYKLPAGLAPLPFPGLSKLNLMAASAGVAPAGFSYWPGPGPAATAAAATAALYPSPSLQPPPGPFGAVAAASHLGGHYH
The settings on record: protein: recombinant; tags: N-terminal GST; dsDNA, one strand shown. The procedure, abridged: (§1)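 Pools were built from human transcription factors expressed in yeast as GST fusions, captured on glutathione beads and DNA-barcoded, along with a tag-only sample. Incubation with 200 nmole of a 16-mer random double-stranded DNA library lasted 30 min at room temperature in Tris/NaCl/DTT/glycerol buffer, and was followed by washing, 0.1% formaldehyde crosslinking, proximity ligation, PCR amplification and Illumina NextSeq500 sequencing. Binding signal is the quotient of each hexamer's read frequency for a factor and its frequency for the tag-only sample.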

The target in another assay is ETV5 (Homo sapiens, UniProt P41161 1-510). Particulars: protein: recombinant; tags: N-terminal GST; dsDNA, one strand shown. The procedure, abridged: as §1
In another assay the target is HSF1 (Homo sapiens, UniProt Q00613 1-529). The settings on record: protein: recombinant; tags: N-terminal GST; chain copies: 3; dsDNA, one strand shown. The procedure, abridged:
as §1

In a further assay the target is T2, SPIC (Homo sapiens, UniProt Q8N5J4 1-248).
T2 sequence: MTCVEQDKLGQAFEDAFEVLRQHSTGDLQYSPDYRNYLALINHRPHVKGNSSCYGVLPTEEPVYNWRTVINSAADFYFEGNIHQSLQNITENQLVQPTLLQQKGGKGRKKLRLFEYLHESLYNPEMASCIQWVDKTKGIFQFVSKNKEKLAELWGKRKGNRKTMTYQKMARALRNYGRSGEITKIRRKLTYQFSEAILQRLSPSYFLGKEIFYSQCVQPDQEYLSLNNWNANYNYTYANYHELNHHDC
The settings on record: protein: recombinant; tags: N-terminal GST; dsDNA, one strand shown. The procedure, abridged: as §1

Another assay has as its target ELF4 (Homo sapiens, UniProt Q99607 1-663). Particulars: protein: recombinant; tags: N-terminal GST; dsDNA, one strand shown. The procedure, abridged:
as §1

The target in a further assay is T3, ELK4 (Homo sapiens, UniProt P28324-2 1-405).
T3 sequence: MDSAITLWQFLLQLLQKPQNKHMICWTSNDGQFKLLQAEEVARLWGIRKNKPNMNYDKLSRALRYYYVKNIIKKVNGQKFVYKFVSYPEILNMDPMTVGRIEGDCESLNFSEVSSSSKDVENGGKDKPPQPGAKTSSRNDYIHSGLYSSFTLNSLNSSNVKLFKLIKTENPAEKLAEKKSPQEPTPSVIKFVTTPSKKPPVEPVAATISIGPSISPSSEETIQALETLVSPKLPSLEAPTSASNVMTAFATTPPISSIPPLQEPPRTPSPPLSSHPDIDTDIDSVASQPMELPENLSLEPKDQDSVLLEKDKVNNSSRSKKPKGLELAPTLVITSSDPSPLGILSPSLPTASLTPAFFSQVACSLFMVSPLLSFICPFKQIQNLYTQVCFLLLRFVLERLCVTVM
Particulars: protein: recombinant; tags: N-terminal GST; dsDNA, one strand shown. The procedure, abridged: as §1

The target in the next assay is T4, ETV2 (Homo sapiens, UniProt O00321 1-342).
T4 sequence: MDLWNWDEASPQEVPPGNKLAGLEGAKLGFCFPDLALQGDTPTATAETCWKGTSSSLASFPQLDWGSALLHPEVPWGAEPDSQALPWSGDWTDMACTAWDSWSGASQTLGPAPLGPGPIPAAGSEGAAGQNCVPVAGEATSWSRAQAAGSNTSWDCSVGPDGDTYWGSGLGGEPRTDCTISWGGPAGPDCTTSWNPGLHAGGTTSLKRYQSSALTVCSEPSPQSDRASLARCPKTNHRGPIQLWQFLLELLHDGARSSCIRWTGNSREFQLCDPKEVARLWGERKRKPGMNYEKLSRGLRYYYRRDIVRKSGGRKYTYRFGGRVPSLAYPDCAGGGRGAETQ
The settings on record: protein: recombinant; tags: N-terminal GST; dsDNA, one strand shown. The procedure, abridged:
as §1

A further assay has as its target T5, ELF3 (Homo sapiens, UniProt P78545 1-371).
T5 sequence: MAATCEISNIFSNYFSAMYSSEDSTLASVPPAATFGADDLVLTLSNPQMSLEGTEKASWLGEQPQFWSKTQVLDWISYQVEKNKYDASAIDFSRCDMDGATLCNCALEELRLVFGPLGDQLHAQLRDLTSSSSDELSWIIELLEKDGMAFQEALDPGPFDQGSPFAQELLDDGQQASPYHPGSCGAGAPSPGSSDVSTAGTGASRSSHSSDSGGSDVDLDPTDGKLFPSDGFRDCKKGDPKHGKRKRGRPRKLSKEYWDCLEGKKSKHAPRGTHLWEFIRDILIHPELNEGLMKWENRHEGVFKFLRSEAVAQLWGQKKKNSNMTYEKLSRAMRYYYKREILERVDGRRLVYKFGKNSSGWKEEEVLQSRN
Particulars: protein: recombinant; tags: N-terminal GST; dsDNA, one strand shown. The procedure, abridged:
as §1

For the next assay, the target named is CRX (Homo sapiens, UniProt O43186 1-299). Particulars: protein: recombinant; tags: N-terminal GST; dsDNA, one strand shown. The procedure, abridged: as §1
The target of a further assay is ETV1 (Homo sapiens, UniProt P50549 1-477). The settings on record: protein: recombinant; tags: N-terminal GST; dsDNA, one strand shown. The procedure, abridged:
as §1

For a further assay, the target named is T6, ERF (Homo sapiens, UniProt P50548 1-548).
T6 sequence: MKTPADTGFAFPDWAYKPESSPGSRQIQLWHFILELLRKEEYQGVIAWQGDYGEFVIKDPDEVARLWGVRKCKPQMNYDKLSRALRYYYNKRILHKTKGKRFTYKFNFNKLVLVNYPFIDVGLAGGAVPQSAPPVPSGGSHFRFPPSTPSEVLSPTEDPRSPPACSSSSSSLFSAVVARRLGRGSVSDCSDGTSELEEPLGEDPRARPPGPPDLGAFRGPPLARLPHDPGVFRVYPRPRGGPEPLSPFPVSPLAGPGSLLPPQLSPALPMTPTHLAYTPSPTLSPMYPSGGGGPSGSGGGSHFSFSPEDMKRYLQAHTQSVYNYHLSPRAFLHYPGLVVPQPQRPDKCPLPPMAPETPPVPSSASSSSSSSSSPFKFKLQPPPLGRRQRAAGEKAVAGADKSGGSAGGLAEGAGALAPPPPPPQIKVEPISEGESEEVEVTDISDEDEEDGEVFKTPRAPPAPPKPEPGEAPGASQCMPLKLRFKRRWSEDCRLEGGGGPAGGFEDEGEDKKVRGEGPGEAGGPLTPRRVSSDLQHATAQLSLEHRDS
The settings on record: protein: recombinant; tags: N-terminal GST; dsDNA, one strand shown. The procedure, abridged: as §1

The target of a further assay is T7, ETV3L (Homo sapiens, UniProt Q6ZN32 1-361).
T7 sequence: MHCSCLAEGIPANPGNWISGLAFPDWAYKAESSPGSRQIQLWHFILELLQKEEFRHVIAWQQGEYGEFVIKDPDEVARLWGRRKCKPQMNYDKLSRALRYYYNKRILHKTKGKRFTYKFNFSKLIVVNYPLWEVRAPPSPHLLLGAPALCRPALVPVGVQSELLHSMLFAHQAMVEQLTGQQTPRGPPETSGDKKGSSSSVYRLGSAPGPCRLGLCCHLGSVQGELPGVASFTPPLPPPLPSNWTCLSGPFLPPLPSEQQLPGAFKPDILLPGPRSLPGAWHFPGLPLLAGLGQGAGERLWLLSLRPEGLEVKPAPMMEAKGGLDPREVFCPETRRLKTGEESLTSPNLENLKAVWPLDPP
Particulars: protein: recombinant; tags: N-terminal GST; dsDNA, one strand shown. The procedure, abridged: as §1

Another assay has as its target T8, ETS2 (Homo sapiens, UniProt P15036 1-469).
T8 sequence: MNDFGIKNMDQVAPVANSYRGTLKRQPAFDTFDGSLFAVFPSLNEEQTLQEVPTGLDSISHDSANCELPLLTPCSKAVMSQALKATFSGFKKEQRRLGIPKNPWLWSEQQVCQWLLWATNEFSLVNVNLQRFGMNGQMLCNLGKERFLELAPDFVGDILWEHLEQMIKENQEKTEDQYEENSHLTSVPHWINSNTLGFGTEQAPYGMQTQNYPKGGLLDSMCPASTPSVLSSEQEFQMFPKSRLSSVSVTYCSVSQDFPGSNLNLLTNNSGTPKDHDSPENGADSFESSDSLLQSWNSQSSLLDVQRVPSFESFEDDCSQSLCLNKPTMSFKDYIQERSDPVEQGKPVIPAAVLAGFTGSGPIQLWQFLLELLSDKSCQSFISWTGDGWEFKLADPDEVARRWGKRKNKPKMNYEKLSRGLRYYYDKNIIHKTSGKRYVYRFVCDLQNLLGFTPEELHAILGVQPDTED
The settings on record: protein: recombinant; tags: N-terminal GST; dsDNA, one strand shown. The procedure, abridged: as §1

The next assay addresses T9, SPDEF (Homo sapiens, UniProt O95238 1-335).
T9 sequence: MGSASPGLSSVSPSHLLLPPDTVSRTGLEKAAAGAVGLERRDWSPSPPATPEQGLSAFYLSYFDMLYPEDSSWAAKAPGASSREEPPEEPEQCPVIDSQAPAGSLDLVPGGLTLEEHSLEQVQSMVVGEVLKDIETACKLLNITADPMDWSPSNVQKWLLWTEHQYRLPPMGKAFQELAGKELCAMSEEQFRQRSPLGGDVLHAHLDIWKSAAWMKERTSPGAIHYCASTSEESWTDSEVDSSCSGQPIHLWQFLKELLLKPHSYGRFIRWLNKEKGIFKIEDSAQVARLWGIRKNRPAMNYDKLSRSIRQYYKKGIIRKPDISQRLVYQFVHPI
Particulars: protein: recombinant; tags: N-terminal GST; dsDNA, one strand shown. The procedure, abridged: as §1

In another assay the target is T10, ETV7 (Homo sapiens, UniProt Q9Y603 1-341).
T10 sequence: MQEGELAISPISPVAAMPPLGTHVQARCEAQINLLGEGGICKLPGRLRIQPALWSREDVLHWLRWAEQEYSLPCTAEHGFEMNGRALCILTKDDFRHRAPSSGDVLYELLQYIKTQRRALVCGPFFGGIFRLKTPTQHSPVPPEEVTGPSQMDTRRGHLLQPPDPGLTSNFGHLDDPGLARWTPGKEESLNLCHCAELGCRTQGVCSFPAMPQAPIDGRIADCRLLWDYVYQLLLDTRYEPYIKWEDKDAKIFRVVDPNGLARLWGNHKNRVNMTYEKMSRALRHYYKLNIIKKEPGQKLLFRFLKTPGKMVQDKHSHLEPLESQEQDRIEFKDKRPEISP
Particulars: protein: recombinant; tags: N-terminal GST; dsDNA, one strand shown. The procedure, abridged: as §1

The target in another assay is T11, ELF5 (Homo sapiens, UniProt Q9UKW6-2 1-255).
T11 sequence: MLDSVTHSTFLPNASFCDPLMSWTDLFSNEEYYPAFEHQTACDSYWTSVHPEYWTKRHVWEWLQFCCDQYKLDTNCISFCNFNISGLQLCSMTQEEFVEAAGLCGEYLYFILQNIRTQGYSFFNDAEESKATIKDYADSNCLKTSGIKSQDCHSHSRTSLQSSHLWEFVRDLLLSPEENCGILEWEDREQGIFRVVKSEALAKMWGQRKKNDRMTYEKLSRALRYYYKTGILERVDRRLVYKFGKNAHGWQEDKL
Particulars: protein: recombinant; tags: N-terminal GST; dsDNA, one strand shown. The procedure, abridged: as §1

For the next assay, the target named is T12, ETV3 (Homo sapiens, UniProt P41162-2 1-143).
T12 sequence: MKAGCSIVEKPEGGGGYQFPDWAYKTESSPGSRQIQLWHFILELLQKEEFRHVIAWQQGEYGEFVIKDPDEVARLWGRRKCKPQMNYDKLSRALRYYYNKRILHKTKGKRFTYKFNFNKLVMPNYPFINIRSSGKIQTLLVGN
Particulars: protein: recombinant; tags: N-terminal GST; dsDNA, one strand shown. The procedure, abridged: as §1

Another assay has as its target ETV6 (Homo sapiens, UniProt P41212 1-452). Particulars: protein: recombinant; tags: N-terminal GST; dsDNA, one strand shown. The procedure, abridged: as §1

Sequence of ETV6 (P41212 whole entry): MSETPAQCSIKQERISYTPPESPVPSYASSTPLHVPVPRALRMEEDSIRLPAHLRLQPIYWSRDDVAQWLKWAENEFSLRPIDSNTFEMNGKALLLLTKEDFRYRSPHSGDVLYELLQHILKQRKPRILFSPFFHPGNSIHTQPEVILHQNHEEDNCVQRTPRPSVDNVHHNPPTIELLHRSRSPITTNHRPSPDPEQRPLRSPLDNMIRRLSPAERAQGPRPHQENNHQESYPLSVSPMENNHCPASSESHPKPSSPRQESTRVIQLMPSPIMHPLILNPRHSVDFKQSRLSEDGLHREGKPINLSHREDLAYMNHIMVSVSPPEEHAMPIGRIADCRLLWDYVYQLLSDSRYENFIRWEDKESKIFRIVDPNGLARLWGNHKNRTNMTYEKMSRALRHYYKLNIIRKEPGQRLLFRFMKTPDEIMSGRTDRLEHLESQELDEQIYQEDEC
Sequence of CRX (O43186 whole entry): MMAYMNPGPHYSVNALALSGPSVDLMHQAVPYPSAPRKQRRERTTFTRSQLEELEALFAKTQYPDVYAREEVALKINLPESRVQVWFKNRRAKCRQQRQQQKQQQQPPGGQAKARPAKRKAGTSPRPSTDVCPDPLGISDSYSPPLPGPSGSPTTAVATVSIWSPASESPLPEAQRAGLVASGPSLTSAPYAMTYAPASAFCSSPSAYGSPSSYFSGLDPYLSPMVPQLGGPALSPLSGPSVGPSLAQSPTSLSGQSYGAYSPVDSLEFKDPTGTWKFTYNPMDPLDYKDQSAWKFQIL
Sequence of ETV1 (P50549 whole entry): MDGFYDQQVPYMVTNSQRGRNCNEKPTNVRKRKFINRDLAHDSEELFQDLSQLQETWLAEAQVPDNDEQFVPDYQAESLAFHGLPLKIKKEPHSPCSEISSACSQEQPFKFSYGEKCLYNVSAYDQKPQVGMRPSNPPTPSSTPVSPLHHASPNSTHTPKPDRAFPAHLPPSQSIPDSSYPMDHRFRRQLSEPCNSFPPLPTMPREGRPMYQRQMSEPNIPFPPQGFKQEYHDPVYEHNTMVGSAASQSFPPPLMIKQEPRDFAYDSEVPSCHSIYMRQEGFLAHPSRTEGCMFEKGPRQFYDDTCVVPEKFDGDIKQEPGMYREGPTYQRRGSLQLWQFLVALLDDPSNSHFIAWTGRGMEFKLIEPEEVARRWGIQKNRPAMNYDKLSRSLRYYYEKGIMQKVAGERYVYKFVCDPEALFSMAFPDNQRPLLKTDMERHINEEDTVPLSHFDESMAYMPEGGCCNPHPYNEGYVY
Sequence of HSF1 (Q00613 whole entry): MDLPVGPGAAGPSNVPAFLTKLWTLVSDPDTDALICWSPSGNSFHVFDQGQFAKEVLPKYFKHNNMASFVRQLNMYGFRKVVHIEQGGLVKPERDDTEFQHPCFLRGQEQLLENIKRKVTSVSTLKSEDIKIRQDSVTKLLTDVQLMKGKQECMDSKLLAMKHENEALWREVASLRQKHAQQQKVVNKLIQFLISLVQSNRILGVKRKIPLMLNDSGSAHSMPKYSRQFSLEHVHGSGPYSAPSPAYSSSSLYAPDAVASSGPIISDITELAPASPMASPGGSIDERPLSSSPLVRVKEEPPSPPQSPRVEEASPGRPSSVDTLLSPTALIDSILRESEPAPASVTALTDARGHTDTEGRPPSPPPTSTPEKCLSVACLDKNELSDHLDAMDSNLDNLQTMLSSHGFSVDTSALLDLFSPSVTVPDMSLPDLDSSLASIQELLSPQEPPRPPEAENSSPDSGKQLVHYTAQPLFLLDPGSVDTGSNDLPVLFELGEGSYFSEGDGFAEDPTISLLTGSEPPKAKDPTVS
Sequence of ETV5 (P41161 whole entry): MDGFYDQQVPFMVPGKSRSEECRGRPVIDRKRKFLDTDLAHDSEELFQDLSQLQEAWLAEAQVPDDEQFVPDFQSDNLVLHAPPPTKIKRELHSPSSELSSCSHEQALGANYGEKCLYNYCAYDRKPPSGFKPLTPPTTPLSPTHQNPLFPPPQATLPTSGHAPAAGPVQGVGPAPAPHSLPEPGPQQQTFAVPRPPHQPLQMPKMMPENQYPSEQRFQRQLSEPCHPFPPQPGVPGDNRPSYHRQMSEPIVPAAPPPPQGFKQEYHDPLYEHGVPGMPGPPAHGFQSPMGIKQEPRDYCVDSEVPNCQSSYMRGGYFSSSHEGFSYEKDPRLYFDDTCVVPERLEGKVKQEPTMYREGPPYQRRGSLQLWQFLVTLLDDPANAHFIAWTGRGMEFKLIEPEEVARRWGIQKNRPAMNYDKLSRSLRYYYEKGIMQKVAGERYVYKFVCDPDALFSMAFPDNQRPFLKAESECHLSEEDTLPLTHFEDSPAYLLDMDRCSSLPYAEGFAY
Sequence of ELF4 (Q99607 whole entry): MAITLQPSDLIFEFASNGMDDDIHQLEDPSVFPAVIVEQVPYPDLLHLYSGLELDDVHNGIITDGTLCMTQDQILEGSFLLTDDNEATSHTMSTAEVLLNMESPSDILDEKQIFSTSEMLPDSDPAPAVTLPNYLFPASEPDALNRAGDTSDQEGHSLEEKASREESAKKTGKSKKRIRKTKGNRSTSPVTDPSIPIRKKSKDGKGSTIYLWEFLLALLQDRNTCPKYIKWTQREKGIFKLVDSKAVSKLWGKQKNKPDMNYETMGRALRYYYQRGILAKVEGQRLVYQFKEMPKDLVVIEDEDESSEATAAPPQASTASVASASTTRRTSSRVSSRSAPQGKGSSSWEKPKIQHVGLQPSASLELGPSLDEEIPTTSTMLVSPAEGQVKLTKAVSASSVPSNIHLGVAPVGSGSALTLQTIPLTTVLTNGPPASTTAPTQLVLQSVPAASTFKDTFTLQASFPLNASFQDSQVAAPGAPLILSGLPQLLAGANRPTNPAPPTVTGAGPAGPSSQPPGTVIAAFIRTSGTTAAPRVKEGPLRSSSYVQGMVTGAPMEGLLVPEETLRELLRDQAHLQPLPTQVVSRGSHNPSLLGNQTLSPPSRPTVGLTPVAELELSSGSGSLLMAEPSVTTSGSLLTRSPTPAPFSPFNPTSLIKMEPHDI

Consider CTTGTA, for which the binding signal with FEV is 1.32 fold enrichment (6-mer frequency, TF over GST control); with ETV5 it was 1.33 fold enrichment (6-mer frequency, TF over GST control); with HSF1, 1.34 fold enrichment (6-mer frequency, TF over GST control); with SPIC, 1.22 fold enrichment (6-mer frequency, TF over GST control); with ELF4, 1.37 fold enrichment (6-mer frequency, TF over GST control); with ELK4, 1.64 fold enrichment (6-mer frequency, TF over GST control). Besides, the binding signal with ETV2 was 1.41 fold enrichment (6-mer frequency, TF over GST control); in the assay with ELF3, 1.27 fold enrichment (6-mer frequency, TF over GST control); in the assay with CRX, 1.27 fold enrichment (6-mer frequency, TF over GST control); with ETV1, 1.41 fold enrichment (6-mer frequency, TF over GST control); in the assay with ERF, 1.45 fold enrichment (6-mer frequency, TF over GST control); with ETV3L, 1.26 fold enrichment (6-mer frequency, TF over GST control). Moreover, the binding signal in the assay with ETS2 is 1.44 fold enrichment (6-mer frequency, TF over GST control); with SPDEF, 1.45 fold enrichment (6-mer frequency, TF over GST control); with ETV7 it was 1.17 fold enrichment (6-mer frequency, TF over GST control); with ELF5 it was 1.36 fold enrichment (6-mer frequency, TF over GST control); in the assay with ETV3, 1.48 fold enrichment (6-mer frequency, TF over GST control); with ETV6, 1.37 fold enrichment (6-mer frequency, TF over GST control).
